IEC-6 tox – cytotoxicity in IEC-6 intestinal epithelial cells, primary screen, cytotoxicity control for KLF5 inhibitor project, cell-based, luminescence. IEC-6 cytotoxicity, luminescence viability. 290,000 compounds, 0.78% hits. inhibition, % at 5 µM. AID 1825, 2009; in the data active = inhibition above about 22%;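 also: 0% = plate median of test compound wells and 100% = cytotoxic reference compound wells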
KLF5 inhibitor – KLF5 expression inhibitors, primary screen, DLD-1 cells, luminescence. DLD-1 KLF5 promoter-luciferase reporter. inhibition, % at 5 µM. 290,000 compounds, 0.23% hits;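 active = inhibition above a per-plate limit of that plate's mean compound inhibition plus 3 SD, cut at about 60% in these data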;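 also: 0% = DMSO wells and 100% = LY294002 at 200 µM; higher means less KLF5 promoter-driven luciferase light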
APP 5UTR inh – inhibitors of APP translation via 5'UTR reporter, primary screen, APP 5'UTR luciferase, SH-SY5Y cells; SH-SY5Y APP 5'UTR-luciferase reporter, luminescence; inhibition, % at 2 µM; 190,000 compounds, 0.82% hits;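 active = inhibition above a set limit, derived from the sample mean plus 3 SD, cut at about 45% in these data; inconclusive = one replicate passes the limit while the other fails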
aSyn 5UTR inh – MLPCN primary screen, SNCA 5' untranslated region; alpha-synuclein 5'UTR reporter, inhibitor activity; inhibition, % (tested at 7.5 µM); 300,000 compounds, 0.82% hits; AID 1813, 2009; in the data active = inhibition above about 60%; inconclusive = no clear call, values can overlap the other calls;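 also: H4 neuroglioblastoma cells stably carrying SNCA 5'UTR luciferase fusion; 0% = DMSO wells and 100% = positive control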
Ba/F3 V617F tox – reduced viability of JAK2V617F-dependent Ba/F3 cells, primary screen, JAK2V617F inhibitor project, cell-based, Ba/F3 EpoR-JAK2V617F, luminescence; ATP luminescence; inhibition, % at 5.6 µM; 220,000 compounds, 1.1% hits;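 active = inhibition above the campaign mean plus 3 SD over all tested compounds, cut at about 24% in these data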;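 also: cytokine-independent growth of Ba/F3 cells driven by EpoR plus mutant JAK2; 0% = DMSO-treated cells and 100% = JAK inhibitor I control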
BaF3 parental – parental Ba/F3 cell viability inhibition, counter-screen for JAK2V617F inhibitor project, murine pro-B, CellTiter-Glo luminescence; 220,000 compounds, 1.1% hits; inhibition, % at 5.6 µM; AID 1486, 2009; CellTiter-Glo ATP luminescence;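 active = inhibition above a per-campaign cutoff, the mean inhibition of all tested compounds plus 3 SD, cut at about 27% in these data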;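 also: 0% = DMSO wells and 100% = JAK Inhibitor I control wells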
* = called active by the depositor; ? = inconclusive; nt = no result given. Rows were chosen to be rich in hits. Some 2.1% of all compounds tested hit in one or more screens of this group.

SMILES	IEC-6 tox	KLF5 inhibitor	APP 5UTR inh	aSyn 5UTR inh	Ba/F3 V617F tox	BaF3 parental
COc1ccc(C)cc1N=Nc1ccc(O)c2ncccc12	-0.4	5.5	67.5*	67.6*	-0.3	1.3
COc1ccc(C(=O)N2CCCC(N3CCN(c4ccccc4F)CC3)C2)c(OC)n1 (stereo unspecified)	-0.9	-27.2	nt	3.8	nt	nt
COc1ccc(NC(=O)NNS(=O)(=O)c2ccc(OC)c(OC)c2)c(OC)c1	0.7	-4.9	nt	2.3	nt	nt
O=C(c1ccc(S(=O)(=O)Nc2ccccc2)cc1)N1CCCCCCC1	1.5	-13.6	nt	6.2	nt	nt
CCOC(=O)c1c(-c2ccccc2)csc1NC(=O)CCN1C(=O)c2ccccc2C1=O	3.3	-4.2	-7.2	3.2	-0.6	2.9
O=C(NCCCN1CCOCC1)C(=O)N/N=C/c1cccc2ccccc12	3.9	-24.5	nt	38.7	-0.5	-1.4
CCn1cc(C(=O)NCc2ccco2)c(=O)c2ccc(C)nc21	-0.1	-7.8	nt	11.6	nt	nt
COc1ccc(C(=O)/C(C#N)=N/Nc2ccccc2[N+](=O)[O-])cc1	3.8	-5.8	70.4*	-26.1	-0.6	2.3
CN(C)CCNC(=O)C(c1ccccc1)c1ccccc1	2.1	-5.7	nt	-35.0	-1.1	0.9
CN(Cc1nc(-c2ccccc2)no1)C(=O)c1ccco1	6.2	-10.1	nt	-13.7	nt	nt
COc1ccc(C(=O)N/N=C/c2c[nH]c3ccccc23)cc1	0.8	-43.1	nt	-70.5	nt	nt
CCC(=O)N1c2ccc(S(=O)(=O)N3CCOCC3)cc2CC1C (stereo unspecified)	3.1	-27.9	nt	3.2	nt	nt
CCOC(=O)Nc1ccc2c(c1)N(C(=O)CCN(CC)CC)c1ccccc1CC2	5.1	-20.6	nt	6.3	nt	nt
COc1cc2cc(-c3ccc(OC)c(OC)c3C)nc(N)c2cc1OC	nt	nt	nt	95.5*	nt	nt
CS(=O)(=O)N(CC(=O)N1CCc2ccccc2C1)c1ccc2c(c1)OCO2	6.4	3.0	-15.3	-9.9	0.8	92.8*
CCOC(=O)c1c(C)[nH]c(C(=O)N/N=C/c2ccc(Br)cc2)c1C	85.1*	72.2*	94.7*	39.5	73.1*	77.8*
O=C(O)/C=C/c1ccc([N+](=O)[O-])o1	-7.5	-2.4	18.0	10.4	-0.2	3.7
CCc1nc(SCC(=O)O)c(C#N)cc1C	-2.3	-3.0	12.2	-16.1	-0.3	5.6
COC(=O)Cc1ccc(NC(=O)c2ccc(C(C)(C)C)cc2)cc1	5.2	40.4	84.0*	124.4*	-3.3	-0.9
CCC(C)NC(=S)Nc1ccc(C(=O)OC)cc1 (stereo unspecified)	9.5	-22.2	-25.7	-31.8	6.6	49.6*
COc1ccc(CCNc2cc(N3CCN(C(=O)c4ccc(C)cc4)CC3)ccc2[N+](=O)[O-])cc1OC	-2.3	-16.7	-7.0	2.1	1.1	43.4*
COc1cccc2sc(Nc3nnc(-c4ccccc4Cl)o3)nc12	3.1	-18.9	84.7*	66.3*	82.1*	85.1*
CCOc1cccc(-c2c(C(=O)N/N=C/c3ccc(C)o3)nnn2-c2nonc2N)c1	0.7	-9.4	nt	9.6	nt	nt
COCCCN=C1NN=C(c2cc(C)n(Cc3ccccc3Cl)c2C)CS1	7.4	-13.7	76.4*	22.6	-2.0	3.9
NC(=O)NC(CC(=O)OCC(=O)NC(=O)NCc1ccco1)c1ccc(Cl)cc1 (stereo unspecified)	0.2	-55.5	55.4*	-11.7	-1.9	2.0
CN(C)CCCN(Cc1cc2cc3c(cc2[nH]c1=O)OCO3)C(=S)Nc1ccccc1	1.0	2.6	-1.4	-51.4	3.9	6.9
COc1ccc(C(=O)Nc2cc(OC)cc(OC)c2)cc1	8.9	-84.2	-125.0	-61.7	4.0	68.8*
CCOC(=O)C1CCN(Cc2ccccc2C(F)(F)F)CC1	-2.6	22.3	-53.8	30.6	-3.4	-2.4
CCc1nnc(NC(=O)c2ccc(S(=O)(=O)N(C)Cc3ccccc3)cc2)o1	16.2	39.2	nt	62.9*	nt	nt
O=C(Nc1ccncc1)C1COc2ccccc2O1 (stereo unspecified)	6.2	0.9	6.3	-23.1	3.4	4.1
